In ChEMBL document CHEMBL1857833, “Screening and optimization of specific chemical series against human African Trypanosomiasis (HAT)”:
Values joined by “and” are separate entries in the source; they are usually repeats but may differ in a detail not shown here. Equal values may be shown once. About 390 (8.9%) of roughly 4,400 compounds showed an effect of 50% or more. The sample holds strong results, similar compounds and a random draw of the others, so the mix is not that of the screen.

The compounds below were run on Trypanosoma brucei (assay: DNDI: Inhibition of Human African Trypanosomiasis, SBRI 427, in vitro at 2 ug.mL-1).
Type: functional

SMILES | % inhibition
Brc1ccccc1-c1nc(CNC2CCCCCC2)co1 | -20%
Cc1cc(C)cc(Oc2ccc(/C(=N/O)NC3CCc4ccccc43)cn2)c1 (configuration not stated) | 12%
CCN1CCN(Cc2coc(-c3ccc(C(F)(F)F)cc3)n2)CC1 | 10%
Cc1ccc(-c2nc(Cn3ccnc3C(C)C)co2)cc1 | 39%
Clc1ccc(-c2nc(CNCc3ccncc3)co2)c(Cl)c1 | 9%
CCOc1ccccc1CN/C(=N\O)c1ccc(C)nc1Oc1ccc(F)cc1 | 20%
O/N=C(\NC1CCc2ccccc21)c1cccnc1Oc1ccc(F)cc1Cl (configuration not stated) | 9%
CCCCCCC(C)NCc1coc(-c2ccc(O)cc2)n1 (configuration not stated) | 52%
COc1ccc(-c2nc(CN3C(C)C=CC3C)co2)cc1 (configuration not stated) | 1%
CCOc1ccccc1-c1nc(CN(C)CC2OCCO2)co1 | -5%
CCC(CC)N/C(=N\O)c1ccc(C)nc1Oc1ccc(C)cc1OC | 100%
CC1CCC(N/C(=N\O)c2ccc(Oc3ccc(Cl)cc3)nc2)CC1 (configuration not stated) | 88%
O/N=C(\NCc1cccnc1)c1cccnc1OCC1CCCCC1 | 6%
Cc1ccccc1-c1nc(Cn2ncc3c2CCCC3)co1 | -16%
Cc1ccc2cccc(Oc3ccc(/C(=N/O)n4cccn4)cn3)c2n1 | 4%
CCc1ccc(Oc2ncccc2/C(=N/O)NCc2ccncc2)cc1 | 5%
COc1cccc(-c2nc(CN(C)C(C)(C)C)co2)c1 | 31%
O/N=C(\NCC1CCCCC1)c1cccnc1Oc1c(F)cccc1F | 99%
CCOc1ccc(Oc2cc(/C(=N/O)NCC(C)(C)C)ccn2)cc1 | 43%
Cc1cc(C)cc(Oc2ccc(/C(=N/O)NCC(C)(C)C)cn2)c1 | 98%
COc1ccc(Oc2nc(C)ccc2/C(=N/O)N2CCCCC2)cc1 | 28%

SMILES | % inhibition
Cc1ccc(CCNCc2coc(-c3ccc(Cl)cc3Cl)n2)cc1 | -7%
Cc1ccc(/C(=N/O)N2CCCCC2)c(Oc2cccc(F)c2)n1 | 16%
COc1ccc(Oc2cc(/C(=N/O)NCC(C)(C)C)ccn2)cc1 | 92%
COCC(C)N/C(=N\O)c1ccc(C)nc1Oc1cccc(F)c1 (configuration not stated) | 20%
CCc1ccc(Oc2ncccc2/C(=N/O)NCc2ccccc2)cc1 | 99%
O/N=C(/c1cccnc1Oc1ccccc1Cl)N1CCN(c2ccc(F)cc2)CC1 | 3%
Fc1ccc(-c2nc(Cn3ncc4c3CCCC4)co2)cc1 | 1%
CN(Cc1coc(-c2ccc(C(F)(F)F)cc2)n1)C1CCN(Cc2ccccc2)C1 (configuration not stated) | 0%
Cc1cc(C)cc(CN/C(=N\O)c2cccnc2Oc2c(F)c(F)cc(F)c2F)c1 | -3%
Cc1ccc(Oc2ccc(/C(=N/O)NCC3CC3)cn2)c(C)c1 | 98%
Cc1ccc(/C(=N/O)N2CCC=N2)c(Oc2cccc(F)c2)n1 | 21%
C[C@H]1C(NCc2coc(-c3cccc4ccccc34)n2)C[C@@H]2C[C@H]1C2(C)C (some centres not stated) | 85%
COCCN/C(=N\O)c1cccnc1Oc1cccc(C(F)(F)F)c1 | 1%
Cc1ccc(Oc2nc(C)ccc2/C(=N/O)Nc2ccccc2)c(C)c1 | -4%
Cc1cccc(Oc2ncccc2/C(=N/O)N2CC(C)CC(C)C2)c1C (configuration not stated) | 1%
COc1ccc(-c2nc(Cn3nc(C)cc3C)co2)cc1 | -6%
CC1CCc2ccccc2N1/C(=N\O)c1ccc(Oc2cccc3c2OC(C)(C)C3)nc1 (configuration not stated) | 10%
O/N=C(\NCc1ccncc1)c1cccnc1Oc1ccc(F)cc1 | 2%
CCc1ccc(Oc2ccc(/C(=N/O)NC3CC3)cn2)cc1 | 8%
CC(C)(C)CNCc1coc(-c2ccccc2Br)n1 | 7%
COCCN(Cc1coc(-c2ccccc2Cl)n1)C(C)C | -24%

SMILES | % inhibition
CC1CN(Cc2coc(-c3ccc(Cl)cc3Cl)n2)CC(C)O1 (configuration not stated) | 14%
COc1ccccc1Oc1ncccc1/C(=N/O)NCc1c(F)cccc1F | 28%
COc1ccc(Oc2nc(C)ccc2/C(=N/O)NCCN2CCCC2)cc1 | -2%
N/C(=N\O)c1ccc(Oc2ccc(Cl)cc2)nc1 | 15%
O/N=C(\NCc1cc(F)cc(F)c1)c1ccc(Oc2c(F)c(F)cc(F)c2F)nc1 | 10%
Clc1ccccc1-c1nc(CN(CCc2ccccc2)Cc2ccccc2)co1 | 17%
CCN(Cc1coc(-c2ccccc2Cl)n1)c1cccc2ccccc12 | -6%
C#CC1(NCc2coc(-c3ccccc3Cl)n2)CCCCC1 | -12%
Cc1cc(Oc2nc(C)ccc2/C(N)=N/O)cc(C(C)C)c1 | 55%
O/N=C(/c1ccnc(Oc2ccc(F)c(Cl)c2)c1)N1CC=CCC1 | 17%
CCC(C)(C)N/C(=N\O)c1ccc(C)nc1Oc1cc(C)cc(C)c1 | 24%
O/N=C(\NC1CCCC1)c1ccc(Oc2cccc3c2CCCC3)nc1 | 97%
O/N=C(\NC1CCCC1)c1ccnc(Oc2ccc(F)c(F)c2)c1 | 101%
Cc1ccc(/C(=N/O)N2CCCC2C)c(Oc2cccc(C(C)C)c2)n1 (configuration not stated) | 0%
Cc1cccc(CNCc2coc(-c3ccc(O)cc3)n2)c1 | -10%
CC1(C)Cc2cccc(Oc3ccc(/C(=N/O)NCC4CCCCC4)cn3)c2O1 | 34%
CC1CCC(C)N1/C(=N\O)c1cccnc1OCC(C)(C)C (configuration not stated) | 93%
CCOc1ccccc1-c1nc(CNC23C[C@H]4C[C@@H](C2)C[C@@H](C3)C4)co1 | 9%
CCC(CC)N/C(=N\O)c1cccnc1OCc1ccccc1 | 94%
Cc1ccc(CNCc2coc(-c3ccc(C(C)(C)C)cc3)n2)o1 | 0%
O/N=C(/c1ccc(Oc2cccc3c2CCCC3)nc1)N1CCSCC1 | 21%

SMILES | % inhibition
CCCCN(CC)Cc1coc(-c2cccc(OC)c2)n1 | -18%
COc1ccc(CN/C(=N\O)c2cccnc2Oc2cc(Cl)ccc2Cl)cc1 | 5%
Cc1nccn1/C(=N\O)c1ccc(Oc2ccc(Cl)cc2)nc1 | 5%
C=CCc1ccc(Oc2cc(/C(=N/O)NCc3ccncc3)ccn2)c(OC)c1 | 23%
Cc1cc(C)n(/C(=N\O)c2ccnc(Oc3cccc4c3CCCC4)c2)n1 | 57%
N#CCCN(Cc1coc(-c2ccc(C(F)(F)F)cc2)n1)CC1CCCO1 (configuration not stated) | -3%
COCC(C)N/C(=N\O)c1cccnc1Oc1ccc(F)cc1 (configuration not stated) | 13%
CCCCCCC(C)NCc1coc(-c2ccc(OC)cc2)n1 (configuration not stated) | 65%
Cc1cccc(Oc2nc(C)ccc2/C(=N/O)NCC(C)(C)C)c1 | 100%
CCC(C)(C)N/C(=N\O)c1cccnc1Oc1ccc(-n2cncn2)cc1 | 45%
CSc1ccc(Oc2nc(C)ccc2/C(=N/O)N2CCSCC2)cc1C | 12%
CCC(NCc1coc(-c2ccc(OC(F)(F)F)cc2)n1)c1ccccc1 (configuration not stated) | -21%
Cc1ccc(/C(=N/O)N(C)Cc2cccnc2)c(Oc2cccnc2)n1 | 10%
COC(=O)C1CCN(/C(=N\O)c2cccnc2OCC(C)C)CC1 | 5%
O/N=C(\NCc1cccs1)c1cccnc1Oc1cccc(C(F)(F)F)c1 | -12%
CCC(NCc1coc(-c2ccc(Br)cc2)n1)c1ccccc1 (configuration not stated) | -22% and -13%
CC(C)(C)c1ccc(-c2nc(CNC3CCN(Cc4ccccc4)C3)co2)cc1 (configuration not stated) | 55%
CCOc1ccc(-c2nc(CN(C)CCc3ccc(OC)c(OC)c3)co2)cc1 | -3%
Cc1ccc(Oc2cc(/C(=N/O)NCc3cccnc3)ccn2)c(C)c1 | -3%
